ALDH1A1 inh = qHTS Assay for Inhibitors of Aldehyde Dehydrogenase 1 (ALDH1A1); Aldehyde dehydrogenase 1A1 (Homo sapiens), P00352; Purified ALDH1A1, NADH fluorescence, propionaldehyde substrate; Potency, µM (series often up to 75.3 µM), for the others: top-dose activity, negative = inhibition, hits mostly inhibitors; hit rate 7.3% among 220,000; active = well fitted inhibition curve with a large enough effect, not every such curve was filed as active; inconclusive = small, poorly fitted or top-dose-only effect, or another doubt; inactive = no such curve, though single readings can be large or run the other way;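 note: potency is the fitted concentration of half-maximal effect; plate controls were no enzyme wells and a reference inhibitor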
Target sequence (P00352 whole entry, looked up): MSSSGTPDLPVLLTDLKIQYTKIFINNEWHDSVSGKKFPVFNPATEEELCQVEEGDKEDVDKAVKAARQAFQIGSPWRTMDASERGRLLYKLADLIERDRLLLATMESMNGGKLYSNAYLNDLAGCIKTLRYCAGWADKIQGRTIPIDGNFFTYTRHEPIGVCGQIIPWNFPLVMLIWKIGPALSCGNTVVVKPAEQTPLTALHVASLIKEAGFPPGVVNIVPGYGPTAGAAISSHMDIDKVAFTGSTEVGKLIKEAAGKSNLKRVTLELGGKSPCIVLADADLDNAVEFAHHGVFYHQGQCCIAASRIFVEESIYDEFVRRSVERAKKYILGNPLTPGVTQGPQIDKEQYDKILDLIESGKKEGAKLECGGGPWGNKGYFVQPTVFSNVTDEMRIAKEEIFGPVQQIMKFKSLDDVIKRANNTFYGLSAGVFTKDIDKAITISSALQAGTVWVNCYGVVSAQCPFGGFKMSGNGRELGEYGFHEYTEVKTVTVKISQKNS
IMPase Li cell = qHTS Assay for Identifying the Cell-Membrane Permeable IMPase Inhibitors: Potentiation with Lithium | AID 1457, 2008 | hit rate 0.35% among 210,000 | Potency, µM (doses to about 59.4 µM), inactives show top-dose activity, negative = IMPase inhibition, actives largely listed as inhibitors | CHO-M1 cells, IP1 TR-FRET (IP-One), carbachol + lithium;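 note: IP1 builds up when IMPase is blocked and the TR-FRET signal falls; potency is the fitted concentration of half-maximal effect; plate controls were basal vehicle for no effect and high inhibitor control for full effect; nearly all actives have a fitted effect of over 50% in size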
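Test compounds were applied to CHO-M1 cells previously cultured for 16–30 h at 2000 per well. A small lithium amount accompanied them; after 30 min at 37C, IP1 was quantified by TR-FRET.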
PNC inhibitor = High Content Assay for Compounds that inhibit the Assembly of the Perinucleolar Compartment | PC3M PTB-GFP, PNC prevalence imaging, 16 h; hits give low values | activity change (PNC), negative = inhibition, % at 10 µM | hit rate 3.1% among 140,000 | AID 2417, 2010;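 active = readout at or below -70, meaning at least 70% loss of cells showing the perinucleolar compartment, a nuclear body marking cancer cells; inconclusive = readout between -30 and a set limit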;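 note: plate controls were DMSO wells for no effect and camptothecin positive control wells for full effect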
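PC3M cells stably expressing PTB-GFP, 750–1000 cells/well, treated 16 h at 37 °C with compound (23 nl of library stock), in duplicate. After paraformaldehyde fixation and Hoechst stain, imaged at 20x; PNC prevalence scored by image analysis.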
HPGD inh = qHTS Assay for Inhibitors of HPGD (15-Hydroxyprostaglandin Dehydrogenase). 15-hydroxyprostaglandin dehydrogenase [NAD(+)] (Homo sapiens), P15428. purified HPGD, NADH fluorescence kinetic, PGE2 substrate. Potency, µM, inactives show at the top dose activity change, negative = inhibition, actives largely listed as inhibitors. hit rate 4.3% among 150,000. AID 894, 2007; active = well fitted inhibition curve with a large enough effect, not every such curve was filed as active; inconclusive = small, poorly fitted or top-dose-only effect, or another doubt; inactive = no such curve, though single readings can be large or run the other way; note: potency is the fitted concentration of half-maximal effect
Target sequence (P15428 whole entry, looked up): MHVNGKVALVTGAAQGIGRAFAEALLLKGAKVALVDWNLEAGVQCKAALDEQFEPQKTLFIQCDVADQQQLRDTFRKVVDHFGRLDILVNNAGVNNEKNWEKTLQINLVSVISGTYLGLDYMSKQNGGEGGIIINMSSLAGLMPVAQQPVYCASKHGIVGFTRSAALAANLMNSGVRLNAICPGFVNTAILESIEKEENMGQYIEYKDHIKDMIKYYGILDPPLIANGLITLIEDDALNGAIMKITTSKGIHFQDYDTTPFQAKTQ
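20 nM HPGD preincubated 15 min at room temperature with compound in 50 mM Tris-HCl pH 8, 0.01% Tween 20. Started with 1 mM NAD+ and 30 uM prostaglandin E2; NADH fluorescence (360/450 nm) read 5 times over 30-s intervals, last minus first.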
NPSR antagonist = qHTS Assay for Antagonists of the Neuropeptide S Receptor: cAMP Signal Transduction. CHO-NPSR cells, cAMP TR-FRET, antagonist mode. Potency, µM (doses to about 38.3 µM), without a hit: at the top dose activity change, negative = inhibition, most hits filed as inhibitors. hit rate 1% among 220,000. AID 1461, 2008; note: potency is the fitted concentration of half-maximal effect; nearly all actives have a fitted effect of over 50% in size
IMPase inh = qHTS Assay for Identifying the Cell-Membrane Permeable IMPase Inhibitors; Inositol monophosphatase 1 (Rattus norvegicus), P97697; CHO-M1 cells, IP1 accumulation, HTRF TR-FRET ratio; inhibition (IP1 accumulation), % at 46.1 µM; 120,000 tested, under 10 active; AID 901, 2007; active = well fitted curve in the direction sought with a large enough effect in the signal ratio, not every such curve was filed as active; inconclusive = small, poorly fitted or top-dose-only effect, or a change in a side signal; inactive = no such curve, though single readings can be large or run the other way; the % refers to the signal ratio;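 note: cells stimulated with carbachol in lithium chloride buffer; plate controls were DMSO basal wells for no effect and reference inhibitor wells for full effect; higher means more IMPase inhibition seen as more IP1 and lower FRET ratio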
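CHO-M1 cells (CHO stably expressing M1 receptor), compound up to 46 uM final, stimulated with carbachol (50 uM as added) in buffer with 50mM LiCl, pH 7.4, 30 min at 37C. Cytosolic IP1 read by TR-FRET; AC50 from Hill fits.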
Numbers without * were called inactive; ? = inconclusive; . = not tested or not shown; [ ] = dose if it differs, or a comment. Rows were chosen to be rich in hits. Some 11% of all compounds tested hit in one or more screens of this group. Unless noted, calls come from the whole dose curve; as a rule, active = well fitted curve in the direction sought with a large enough effect; inconclusive = small, poorly fitted or top-dose-only effect, or another doubt; inactive = no such curve, though single readings can be large; an effect the other way counts as inactive or inconclusive. Unless noted, % is set by controls: 0 for no effect and ±100 for the full control effect.

SMILES	ALDH1A1 inh	IMPase Li cell	PNC inhibitor	HPGD inh	NPSR antagonist	IMPase inh
Cc1ccc2c(c1)C(=O)C(=O)N2CCOc1ccccc1	1.3µM*	8%	.	.	19%	.
Cc1ccc(N2C(=O)C(CN3CCCC3)C2c2ccccc2)cc1 (stereo not given)	?	20%	.	.	-9%	.
CCN(C(=O)COC(=O)/C=C/c1ccc(S(=O)(=O)N2CCc3ccccc32)cc1)C1CCS(=O)(=O)C1 (stereo not given)	5µM*	15%	.	.	-21%	.
N#Cc1c(NC(=O)CSc2nnc(-c3ccco3)n2-c2ccccc2)sc2c1CCC2	-15%	22%[38.3 µM]	?	-13%	-16%[46.1 µM]	1
O=C(O)c1ccc(C(=O)O)c(C(=O)Nc2ccc3c(c2)Cc2ccccc2-3)c1	?	-9%	.	3.2µM*	.	.
CCN(C(=O)COC(=O)c1cc(C)n(-c2ccc(F)cc2)c1C)C1CCS(=O)(=O)C1 (stereo not given)	?	20%	-28	-7%	21%[46.1 µM]	-7
COc1c2occc2cc2ccc(=O)oc12	-1%	7%	54	-12%	2%[46.1 µM]	8
N#CC1=C(N)SC(N)=C(C#N)C1c1cccc(Oc2ccccc2)c1	10µM*	-12%	?	22µM*	-9%[46.1 µM]	-13
NC(=O)CNC(=O)[C@@H]1CC2(CC(c3ccc(Cl)cc3)=NO2)CN1C(=O)c1ccccc1 (stereo not given in full)	28µM*	-2%[38.3 µM]	-24	-19%	-5%[46.1 µM]	7
COc1ccccc1OCCSc1nc(N)cc(N)n1	8%	6%	-100*	-11%	9%[46.1 µM]	-2
Cc1[nH]c2ccc(F)cc2c(=O)c1SC(F)(F)C(F)F	0%	-24%[38.3 µM]	-28	-7%	3%[46.1 µM]	1
COc1ccc(-n2cccc2/C=C2\C(=N)N3N=C(C(C)C)SC3=NC2=O)cc1	?	-4%	.	.	-44%	.
CCn1nc(C)c(CNC(=O)CCc2nnc(-c3ccc(C(C)=O)s3)o2)c1C	32µM*	9%	.	.	5%	.
COc1ccc(OC)c(C2CC(=O)Nc3c2c(=O)[nH]c2ncnn32)c1 (stereo not given)	4%	7%	.	.	19%	.
Clc1ccc(-c2ccc(C=Nc3ccc(N4CCOCC4)cc3)o2)cc1	3.5µM*	-2%	?	-8%	13%	.
COCc1c(C(=O)N/N=C(/C)c2ccccc2)nnn1-c1nonc1N	?	-2%	.	.	14%	.
CC1=C(C(=O)Nc2ccccn2)C(c2ccccc2Cl)NC(=S)N1 (stereo not given)	2.5µM*	7%	.	.	9%	.
COCCCNC(=O)c1cccc(OC)c1OC	2%	27%[38.3 µM]	?	7.1µM*	0%[46.1 µM]	1
O=C(Nc1ccccc1C(=O)NCc1ccco1)Nc1cccc2ccccc12	-7%	12%	.	.	-32%	.
CC(C)(C)c1cc(=O)n2[nH]c(N)nc2n1	8%	-1%	.	.	6%	.
CCOC(=O)c1c(C)[nH]c(/C(C)=N/O)c1C	-14%	6%[38.3 µM]	-2	?	0%[7.67 µM]	2
O=C(NCc1ccccc1)c1nc2c(nnn2Cc2cccc(Cl)c2)c(=O)[nH]1	15%	7%	-28	2.5µM*	-26%[46.1 µM]	19
Cc1cc(C)c(S(=O)(=O)N2CCN(c3ccc([N+](=O)[O-])c(NCC4CCCO4)c3)CC2)c(C)c1 (stereo not given)	5%	18%[38.3 µM]	-16	-5%	-16%[46.1 µM]	13
O=C(C1CC(c2ccc(F)cc2)=NO1)N1CCN(c2ccccc2)CC1 (stereo not given)	0%	-5%[38.3 µM]	25	-6%	0%[46.1 µM]	16
O=C(O)c1nnsc1-c1ccc(-c2snnc2C(=O)O)cc1	4µM*	-1%	.	-22%	.	.
SMILES	ALDH1A1 inh	IMPase Li cell	PNC inhibitor	HPGD inh	NPSR antagonist	IMPase inh
C=CCn1c(SCC(=O)N2CCc3ccccc3C2)nc2ccccc2c1=O	13µM*	11%[38.3 µM]	6	-27%	-15%[46.1 µM]	-3
CC(=O)Nc1ccc(-c2csc(NC(C)c3ccccc3)n2)cc1 (stereo not given)	18µM*	-4%	.	.	-12%	.
O=C(Nc1ccc(S(=O)(=O)Nc2ncccn2)cc1)c1ccc(S(=O)(=O)N2CCCC2)cc1	25µM*	4%	.	.	20%	.
CC(C)CN1CCN(Cc2cccn2-c2cccnc2)CC1CCO (stereo not given)	3.5µM*	7%	.	.	-5%	.
COc1ccc(-c2nc3ccccc3s2)cc1O	?	-7%[38.3 µM]	-90*	?	?	-8
O=C(Nc1ccccc1)NC1CCN(Cc2nnnn2C2CCCCC2)CC1	14µM*	-2%[38.3 µM]	-15	-11%	2%[46.1 µM]	1
Cc1onc(-c2ccccc2Cl)c1C(=O)N1CCN(c2nc3ccccc3s2)CC1	14µM*	3%[38.3 µM]	-113*	-16%	-4%[46.1 µM]	6
Cn1nnnc1SCC(=O)Nc1ccccc1Cc1ccccc1	-6%	4%[38.3 µM]	9	-10%	8%[46.1 µM]	-2
O=C(CSc1n[nH]c(=O)[nH]c1=O)Nc1ccccc1C(=O)c1ccccc1	.	.	.	.	28%	.
Cc1[nH]nc(N=CC2=C(O)CC(C)(C)CC2=O)c1-c1ccccc1	28µM*	0%	?	-17%	-11%[46.1 µM]	0
c1ccc(-c2cnn3c(-c4ccccc4)c(-c4ccccc4)nc3n2)cc1	-2%	2%	23	20µM*	-45%	?
CCCCCCn1c(SCCOC)nc2c1c(=O)[nH]c(=O)n2C	.	.	.	.	-6%	.
C1=C(CCNC2=NCCCCC2)CCCC1	15%	-3%[38.3 µM]	-25	-19%	-11%[46.1 µM]	22
Cc1c(N=C(N)/N=C(\N)Nc2ccccc2)c(=O)n(-c2ccccc2)n1C	4%	17%	-15	-7%	-3%[46.1 µM]	13
C(=N\n1cnnc1)/c1ccc(OC2CSC2)cc1	3%	1%[38.3 µM]	6	-13%	-16%[46.1 µM]	1
CCN1CCN(CC2CC3C=CC2C3)CC1 (stereo not given)	?	8%	3	-3%	25%	-14
CC(=O)Nc1ccc(Oc2cnc3ccccc3n2)cc1	9%	-1%[38.3 µM]	?	-21%	-14%[46.1 µM]	2
Cc1ccc(C(=O)N2CCN(C3c4cccc5cccc(c45)C3NS(=O)(=O)c3ccccc3)CC2)cc1 (stereo not given)	22µM*	-6%[38.3 µM]	-20	-6%	?	5
CCC1Oc2ccc(C)cc2N(CC(=O)NCCC2=CCCCC2)C1=O (stereo not given)	?	10%	15	-1%	-26%[46.1 µM]	16
CCOC(=O)CSc1nc(C)cc(=O)[nH]1	4%	-9%[38.3 µM]	-9	-8%	-2%[46.1 µM]	-8
C/C(=N\OCC(=O)Nc1ccccc1C(=O)O)c1cccs1	?	-12%	.	.	-20%	.

Compound activity deposited in PubChem BioAssay by National Center for Advancing Translational Sciences (NCATS).
